A selection: hits, their analogues and other compounds. The true share with any hit is near 2.4%.
D2 antag – antagonists of human D2 dopamine receptor; HEK293 TREx D2 cells, calcium flux, dopamine EC80; inhibition, % at 10 µM; 2% of 340,000 active; AID 485344; in the data active = inhibition above about 30%; inactive = below that, where a call was filed; also: 0% is about no effect
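Tetracycline-induced HEK293 T-REx cells expressing D2 force-coupled to calcium signalling were dye-loaded, exposed to compound for 180 s, then challenged with an EC80 of dopamine; calcium flux was followed kinetically for a further 180 s.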
D2 PAM-1 – positive allosteric modulators of human D2 dopamine receptor | P14416 | HEK293 T-REx D2, calcium flux, EC20 dopamine potentiation | potentiation, % at 10 µM | 0.34% of 340,000 active | AID 485347;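 active = potentiation over 3 SD above the plate norm, cut at about 30% in these data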; also: 0% is about no effect
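Primary screen. Calcium kinetics in induced HEK293 T-REx D2 cells: compound pre-addition 180 s, EC20 dopamine, 180 s more.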
D2 PAM-2 – potentiates the human D2 dopamine receptor allosterically; P14416; DiscoveRx D2 beta-arrestin cells, luminescence, 90 min; 100% = 57 uM dopamine signal; potentiation, % (no concentration beside the values); 0.23% of 360,000 active; AID 624464; in the data active = potentiation above about 50%; inconclusive = mostly about 30% to 49%
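D2 cells co-treated with compound plus 50 nM dopamine (EC20) for 90 min at 37 deg C to detect potentiation. Beta-arrestin recruitment was read as enzyme-fragment luminescence after 1 h at ambient temperature. Full response was set by 57 uM dopamine.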
D2 ag-1 – agonists of human D2 dopamine receptor (beta-arrestin) | DiscoveRx PathHunter D2 beta-arrestin, luminescence, 90 min; 100% = 57 uM dopamine signal | activation, % (no concentration beside the values) | 0.084% of 360,000 active | AID 624465; in the data active = activation above about 40%; inconclusive = between about 15% and that limit
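DiscoveRx PathHunter D2 beta-arrestin cells (2,100/well) attached overnight, then compound-stimulated 90 min at 37 C in HBSS/10 mM HEPES/0.1% Tween-20 buffer; beta-galactosidase complementation read by luminescence after 1 h at ambient temperature. Dopamine 57 uM final (EC100) as control.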
D2 ag-2 – agonists of human D2 dopamine receptor | activation, % at 2 µM | HEK293 T-REx D2 cells, calcium flux agonist mode | 0.53% of 340,000 active | P14416;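 active = activation over 3 SD above normal in the single-dose calcium agonist read, cut at about 30% in these data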; also: 0% is about no effect
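HEK293 Trex D2 cells, tetracycline-induced, o/n 30 C 5% CO2; no-wash Ca dye, RT 30–90 min; 10-cycle baseline, 23 nl cpd added, kinetic Ca read 180 s; agonist hits = positive Ca response.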
D3 ag – D3 receptor agonism confirmed, beta-arrestin readout. AID 720506. Potency, µM (top dose mostly 76.9 µM), for the others: at the highest dose activation, usual class: activators. DiscoveRx D3 beta-arrestin cells, luminescence, 90 min. 4% of 2,300 active. shares compounds with D2 ag-2;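 also: potency is read from the fitted curve at half-maximal effect; 100% = dopamine control response; nearly all actives have a fitted effect of over 70% in size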
Target sequence (P35462 whole entry, looked up): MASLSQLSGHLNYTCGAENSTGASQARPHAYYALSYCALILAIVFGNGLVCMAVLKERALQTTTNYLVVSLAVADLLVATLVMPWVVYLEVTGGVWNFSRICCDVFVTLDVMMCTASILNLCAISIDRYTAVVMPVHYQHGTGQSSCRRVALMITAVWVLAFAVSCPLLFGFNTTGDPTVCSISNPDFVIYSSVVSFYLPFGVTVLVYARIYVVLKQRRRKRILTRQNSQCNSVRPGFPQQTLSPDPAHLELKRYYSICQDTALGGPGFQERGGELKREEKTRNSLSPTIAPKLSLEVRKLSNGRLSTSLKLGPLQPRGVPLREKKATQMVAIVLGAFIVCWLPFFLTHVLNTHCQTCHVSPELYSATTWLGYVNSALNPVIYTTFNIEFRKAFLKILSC
D2 ag-3 – counter-screen for D3 agonists: human D2 dopamine receptor agonism | shares compounds with D2 ag-2 | DiscoveRx PathHunter D2 beta-arrestin, luminescence, 90 min; response scale: percent relative to full dopamine signal | Potency, µM (titrated, usually from 76.9 µM), inactives show at the top dose activation, most hits filed as activators | 5.9% of 2,300 active; also: potency is read from the fitted curve at half-maximal effect; % of control where 0% means no effect; nearly all actives have a fitted effect of over 70% in size
Starred values were filed as active, the others as inactive; u = inconclusive; x = no result shown. Unless noted, calls follow the shape of the dose curve; as a rule, active = well fitted activation curve with a large enough effect; inconclusive = small, poorly fitted or top-dose-only effect; inactive = flat fitted curve, though single readings scatter.

SMILES	D2 antag	D2 PAM-1	D2 PAM-2	D2 ag-1	D2 ag-2	D3 ag	D2 ag-3
C/C(=N/NC(=O)c1nnn(-c2nonc2N)c1-c1ccccc1)c1ccncc1	-1.8	-9.8	-4.0	1.8	2.3	x	x
Cc1ccc(S(=O)(=O)N2CCCC2CNC(=O)C(=O)NC2CC2)cc1 (configuration not stated)	7.0	-10.6	2.3	1.1	34.5*	0.9%	-2.5%
CN(C)c1ccc(CNC(=O)c2ccccc2NC(=O)c2nsc3ccccc23)cc1	x	-7.3	x	x	x	x	x
O=C(Cc1ccc(F)cc1)NCCc1csc2nc(-c3ccc(Cl)cc3)nn12	x	5.7	x	x	x	x	x
Cc1ccc(C(=O)Nc2nnc(SCc3cc(=O)n4ccc(C)cc4n3)s2)cc1	x	-0.3	x	x	1.8	x	x
CCc1ccccc1NC(=O)c1cc(-c2cccc(O)c2)on1	x	x	3.3	-2.3	x	-8.4%	-0.8%
O=C(NNS(=O)(=O)c1ccc(Cl)cc1)c1sccc1-n1cccc1	x	x	-6.5	-4.0	x	x	x
O=C(Cc1ccccc1)NCCSCc1ccc(Cl)cc1	7.6	-6.1	0.3	-4.2	-0.7	x	x
C=CCC1NCCc2c(Br)cccc21 (configuration not stated)	29.2	-16.4	-11.2	3.6	47.1*	-14.9%	-0.1%
Nc1ccc(C(=O)c2cccs2)cc1[N+](=O)[O-]	19.4	7.2	-14.8	-1.6	0.0	-3.8%	-5.4%
Cc1ccc(NC(=O)C2CCN(S(=O)(=O)c3c(C)noc3C)CC2)c(C)c1	x	-0.6	x	x	-1.1	x	x
CCc1ccc(NC(=O)c2ccc3c(c2)N(Cc2ccc(C)cc2)CCS3)cc1	x	-21.0	x	x	0.4	x	x
COc1ccc(CNC(C)CCc2ccccc2)cc1 (configuration not stated)	61.5*	-26.1	-24.5	3.5	64.5*	-1.1%	9.7%
Cc1cc(OC(C)C(=O)N2C[C@H]3C[C@@H](C2)c2cccc(=O)n2C3)c2c(C)c(C)c(=O)oc2c1 (some centres not stated)	-1.4	1.6	-6.0	-3.7	41.5*	-6.8%	-4.9%
O=C(CN1CCN(c2ncccn2)CC1)NCc1ccccc1	8.3	-16.7	-2.9	9.4	50.4*	20.8%	16.1%
CCCCC(=O)Nc1ccc(OCc2cc(=O)n3ccc(C)cc3n2)cc1	x	-3.2	x	x	0.7	x	x
NC(=O)c1c(NC(=O)c2c(F)cccc2F)sc2c1CCN(Cc1ccccc1)C2	-16.7	-2.1	-7.2	-1.0	28.5	x	x
CCOC(=O)c1ccc(NC(=O)CSc2ccc(-c3sc(C)nc3C)nn2)cc1	x	0.1	x	x	-2.3	x	x
O=C(CSc1nc(=O)n(Cc2ccco2)c2c1CCC2)Nc1cccc(F)c1	x	-3.2	x	x	0.6	x	x
CCc1ccccc1NC(=O)CCCN1C(=O)c2cccnc2C1=O	-14.2	-16.5	-6.1	-0.4	41.1*	-5.5%	-4.5%
Cc1cc(OCc2cc(C(=O)N3CCC(Oc4cccnc4)CC3)no2)cc(C)c1Cl	-7.0	-15.2	-10.0	3.9	50.7*	19.4%	u
CCCCN(C(=O)c1ccc(N2C(=O)c3ccccc3C2=O)cc1)c1c(N)n(CC(C)C)c(=O)[nH]c1=O	-13.3	4.0	18.5	-2.1	0.2	-0.3%	26.8%
COc1ccc(OC)c(CNC(=O)Cn2nc(C)c3nn(-c4ccc(Cl)cc4)c(C)c3c2=O)c1	x	-7.5	x	x	-0.7	x	x
COc1ccc(S(=O)(=O)N2CCC(N3CCN(c4ccccc4)CC3)CC2)cc1	61.4*	-12.5	x	x	73.5*	19.5%	u
CN(C)c1ccc(/C=N/N2CCN(c3ccccn3)CC2)cc1	16.0	-23.1	20.8	u	45.3*	8.3%	12.6%
SMILES	D2 antag	D2 PAM-1	D2 PAM-2	D2 ag-1	D2 ag-2	D3 ag	D2 ag-3
O=C(CCCN1C(=O)c2cccnc2C1=O)Nc1ccccc1F	-3.5	9.7	1.1	1.8	3.1	x	x
COc1cc(C(C)=O)ccc1OCCN1CCC(Cc2ccccc2)CC1	-15.0	-11.8	-20.2	-6.0	0.2	x	x
CCN(CC)C(=O)Cn1c(=O)n(Cc2ccc(C(=O)NCCc3ccc(OC)c(OC)c3)cc2)c(=O)c2ccccc21	x	-1.1	x	x	-0.2	x	x
O=C(N/C(=C/c1ccc(F)cc1)C(=O)N1CCOCC1)c1ccccc1	0.1	2.5	-7.3	-8.1	-0.1	-7.7%	-3.4%
Cc1ccc(NC(=O)C2CCN(c3nc4ccccc4[nH]3)CC2)c(C)c1	x	-10.1	x	x	-0.6	x	x
COc1cccc(NC(=O)CN2C(=O)C3(SCC(=O)N3c3cc(C)cc(C)c3)c3ccccc32)c1 (configuration not stated)	x	3.0	x	x	0.5	x	x
OC(c1ccccc1)C1CN(Cc2ccccc2)CCC1(O)c1ccccc1 (configuration not stated)	-7.7	-15.2	-33.8	-1.8	0.6	x	x
CCOc1ccc(NC(=O)CN(C)C(=O)CCC2CCCCC2)cc1OCC	12.1	5.9	-16.4	1.8	-1.4	-4.2%	0.5%
N#CC1(NC(=O)CN2CCc3ccccc3C2)CCCC1	8.1	-31.8	-0.5	3.6	15.8	1.3%	9.8%
CCCC(=O)Oc1c(Sc2ccc(Cl)cc2)c(C)nn1-c1ccccc1	x	-1.8	x	x	0.1	x	x
Fc1ccccc1N1CCN(CC2CC3C=CC2C3)CC1 (configuration not stated)	73.9*	-15.2	-6.9	u	78.6*	u	u
CCN(c1ccccc1)S(=O)(=O)c1ccc(Cl)c(NC(=O)CN2CCCCCC2)c1	0.8	-10.0	-4.9	1.7	1.0	x	x
CCn1c(=O)c(CCC(=O)N2CCN(c3ccccn3)CC2)c(C)c2c(C)nn(-c3ccccc3)c21	8.3	5.4	-4.3	6.2	15.1	21.9%	12.9%
COc1ccc(S(=O)(=O)N2CCCC2CNC(=O)C(=O)NC2CCCCCC2)cc1 (configuration not stated)	20.4	-2.9	19.3	4.3	31.1*	8.4%	u
O=C(c1ccccc1)C1CN(Cc2ccccc2)CCC1(O)c1ccccc1 (configuration not stated)	45.3*	-13.8	-11.3	2.1	64.8*	-7.8%	3.6%
CCN(CC)CCNC(=O)C1CCN(c2cc(C)nc3c(-c4ccc(Cl)cc4)c(C)nn23)CC1	x	5.6	x	x	0.2	x	x
